esBAF inh: Bmi1 luciferase reporter increase in mESCs, primary screen, esBAF inhibitor project, mouse ES cells, Bmi1 luciferase knock-in, single point. AID 602393, 2012. reporter increase, % at 12.5 µM. 24 h; 100% = twice the neutral-well signal. 350,000 tested, 2% active; in the data active means activation above about 40%; inconclusive means no clear call, values can overlap the other calls;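 further: 0% = median of the plate's neutral control wells and 100% = double that signal; a rise in the Bmi1 reporter signal indicates esBAF inhibition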
hgDAF12 agonist: H. glycines DAF-12 receptor agonists, primary screen, cell-based, luminescence, HEK293, GAL4 fusion, UAS-luciferase. HEK293 GAL4-hgDAF12 UAS-luciferase reporter, agonist luminescence; normalized to butyrate control. activation, % at 6.8 µM. 370,000 tested, 1.8% active. AID 687014, 2013;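 active means activation above a cutoff set at the mean of all screened compounds plus 3 SD, cut at about 10% in these data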;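 further: 0% = DMSO wells and 100% = sodium butyrate wells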
hcDAF12 agonist: H. contortus DAF-12 nuclear receptor activators, primary screen, cell-based, luminescence, HEK293, lit1-tk-luc reporter | HEK293 hcDAF-12 lit1-tk-luc reporter; 0% DMSO, 100% Δ7-dafachronic acid | activation, % at 6.8 µM | 370,000 tested, 1.4% active | AID 652067, 2013;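 active means activation above the mean of all tested compounds plus 3 SD, cut at about 5.5% in these data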;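 further: 100% = response to 3 µM Δ7-dafachronic acid high control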
ssDAF12 agonist: S. stercoralis DAF-12 nuclear receptor activators, primary screen, cell-based, luminescence, HEK293, GRIP1 co-expression, lit1-tk-luc. HEK293 ssDAF-12/GRIP1 lit1-tk-luc reporter; % of 3 µM dafachronic acid response. 370,000 tested, 1% active. AID 652126, 2013. activation, % at 6.8 µM. Nuclear hormone receptor DAF-12 (Strongyloides stercoralis);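 active means activation above the mean over all tested compounds plus 3 SD, cut at about 0.9% in these data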;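 further: 0% = DMSO-only wells and 100% = 3 µM delta7-dafachronic acid wells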
Wnt bcat act: Wnt/beta-catenin pathway activators, primary screen, cell-based, plate reader, single point | Wnt/beta-catenin reporter cell assay, activator | activation, % at 9.35 µM | 300,000 tested, 1.2% active | AID 743398, 2014; in the data active means activation above about 30%, passing the limit was not always enough; inconclusive means no clear call, values can overlap the other calls;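 further: 0% = neutral control wells and 100% = positive control wells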
DAX1 inh: DAX1 (NR0B1) inhibitors on StAR promoter, primary screen, cell-based, luminescence, SF-1 (NR5A1), full-length DAX-1; HEK293T StAR-luciferase reporter, SF-1/DAX-1 repression relief; inhibition, % at 6.8 µM; 370,000 tested, 1.1% active;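 active means inhibition above the mean over all tested compounds plus 3 SD, cut at about 3.6% in these data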;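 further: 0% = DAX-1 cells with DMSO and 100% = cells lacking DAX-1 with DMSO; higher inhibition means more luminescence from relief of DAX-1 repression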
Starred values were filed as active, the others as inactive; ? = inconclusive; . = not tested or not shown. Sampled rows, rich in hits. Any-hit rate of the full collection: about 4.2%.

SMILES	esBAF inh	hgDAF12 agonist	hcDAF12 agonist	ssDAF12 agonist	Wnt bcat act	DAX1 inh
O=C(CSc1nc2cc(Cl)ccc2s1)c1cc2ccccc2o1	0	3	2	3.4*	-2	1
Cc1noc(C)c1NC(=O)N(C)C[C@@H]1OCCCC[C@H](C)Oc2ccc(N(C)C)cc2C(=O)N([C@H](C)CO)C[C@H]1C	-3	.	.	.	.	.
COc1ccc2nc(/C(C#N)=C\c3ccc(C(=O)O)cc3)[nH]c2c1	.	13*	4	0	2	2
O=C(Nc1cccc(C(=O)NC2CCCC2)c1)c1ccccc1	7	-1	-2	-1	0	-2
COc1ccc(S(=O)(=O)N(C)C[C@@H]2OCc3cn(nn3)CCCC(=O)N([C@@H](C)CO)C[C@@H]2C)cc1	-5	.	.	.	.	.
O=C(Nc1ccccc1[N+](=O)[O-])C1COc2ccccc2O1 (stereo unspecified)	45*	7	5	0	14	2
O=C(Nc1sc2c(c1C(=O)O)CCC2)c1ccc(F)cc1	63*	-1	0	0	2	0
COc1cccc(Nc2nc(-c3sc(C)nc3C)cs2)c1	71*	5	-2	-2	0	-1
COc1ccc(S(=O)(=O)Nc2ccc3c(c2)C(=O)N([C@H](C)CO)C[C@H](C)[C@H](CN(C)S(=O)(=O)c2ccc(OC)cc2)OCCCC[C@H](C)O3)cc1	6	.	.	.	.	.
Cc1noc(C)c1S(=O)(=O)N(C)C[C@H]1OCCCC[C@H](C)Oc2ccc(NC(=O)NC3CCCCC3)cc2C(=O)N([C@@H](C)CO)C[C@@H]1C	-6	.	.	.	.	.
CC=Cc1ccc2n(c1=O)C[C@@H]1[C@@H](CO)[C@H](C(=O)NCC(F)(F)F)N(CC3CC3)[C@H]21 (mixture of isomers)	-1	.	.	.	.	.
CC(=O)N1CCc2c(sc(NC(=O)C3CC3)c2-c2nc3ccccc3s2)C1	6	1	-1	-1	-3	-3
COC(=O)c1ccc(N=Cc2c(-c3ccccc3)[nH][nH]c2=O)cc1	.	-2	3	1.5*	4	0
C/C=C/c1cnc2c(c1)C(=O)N([C@H](C)CO)C[C@@H](C)[C@@H](CN(C)C(=O)Nc1c(C)noc1C)O2	2	.	.	.	.	.
Cn1cnc(S(=O)(=O)N[C@@H]2C=C[C@H](CC(=O)Nc3ccccc3)O[C@@H]2CO)c1	-5	.	.	.	.	.
CCC(=O)Nc1ccc(NC(=O)c2ccco2)c(OC)c1	23	4	-1	-1	41*	1
COC(=O)C(C)N1C(=O)S/C(=C\c2ccc(-c3ccc(C(=O)O)cc3C)o2)C1=O (stereo unspecified)	71*	6	1	0	7	1
CCN=C1NN=C(c2ccc(C)cc2)CS1	24	8	2	0	-9	1
O=C(Nc1ccccn1)Nc1cccs1	55*	6	5	-1	.	2
Cc1ccc2oc(C(=O)Nc3nnc(C)s3)c(C)c2c1	65*	5	3	-1	57*	1
CC(=O)Nc1ccc(-c2csc(NCCc3ccccc3)n2)cc1	47*	0	-1	-2	3	-1
Cc1c(NC(=O)c2cc(-n3cnnc3)ccc2Cl)cccc1-c1nc2ccccc2o1	.	-2	1	-1	.	-1
COc1cccc2c1OCC(C(=O)Nc1nccs1)=C2	?	13*	4	0	?	2
CC1(C)CC(=O)C(N=Nc2ccc(Cl)cc2)=C(O)C1	.	-1	0	-1	-5	0
CCOC(=O)c1cccc(NC(=O)c2ccccc2C)c1	.	11*	1	-2	2	0
SMILES	esBAF inh	hgDAF12 agonist	hcDAF12 agonist	ssDAF12 agonist	Wnt bcat act	DAX1 inh
C[C@@H]1CCCCO[C@@H](CN(C)C(=O)Nc2ccccc2)[C@@H](C)CN([C@H](C)CO)C(=O)c2cc(NC(=O)Nc3ccc4c(c3)OCO4)ccc2O1	-4	.	.	.	.	.
Cc1ccc2nc(NC(=O)Cn3nc(C)c([N+](=O)[O-])c3C)sc2c1	.	0	-2	-1	-2	-1
O=C(c1ccccc1)c1cccc(NC(=O)c2ccco2)c1	66*	5	2	-1	.	0
CC(C)(C)n1nnnc1C1c2ccccc2C(=O)N1CCc1c[nH]c2ccccc12 (stereo unspecified)	.	1	4	0	-3	4.2*
O=C(Nc1ccc(Cl)c([N+](=O)[O-])c1)c1ccc2c(c1)OCCO2	86*	7	3	-1	15	3
CO[C@@H]1CN(C)C(=O)c2cc(NC(=O)Nc3cccc(Cl)c3)ccc2OC[C@H](C)N(C)C[C@H]1C	3	.	.	.	.	.
O=C(OCC(=O)c1ccc[nH]1)c1ccccc1	.	5	1	-2	-1	0
COc1ccc(S(=O)(=O)N(C)C[C@@H]2Oc3ccc(NC(=O)c4ccncc4)cc3C(=O)N([C@@H](C)CO)C[C@H]2C)cc1	5	.	.	.	.	.
C[C@@H]1CN([C@@H](C)CO)C(=O)c2cc(NC(=O)Cn3cnnn3)ccc2O[C@@H]1CN(C)Cc1ccncc1	1	.	.	.	.	.
Cc1ccc2nc(-c3ccc(SCC(=O)Nc4nnc(C)s4)nc3)[nH]c2c1	.	8	5.7*	0	.	4.3*
O=C(NCc1ccccn1)Nc1ccc2c(c1)OCO2	51*	6	1	0	17	1
O=C(NC(c1ccccc1)c1ccccc1)C1CCCC1	.	3	0	1.4*	.	0
[O-]/[N+](=C\c1ccco1)c1ccc(Cl)cc1	88*	3	1	0	26	-1
O=C(CCNC(=O)N1CC(=O)Nc2ccccc21)Nc1cccc(Cl)c1	-2	7	4	0	-2	2
O=C(N/N=C/C(Br)=C/c1ccccc1)c1ccccc1[N+](=O)[O-]	15	2	-2	-1	3	0
Cc1ccc(-c2nc3cnccn3c2Nc2ccccc2)o1	44*	7	-1	-1	6	3
Cn1c(SCC(=O)c2ccccc2)nnc1-c1cnccn1	48*	6	1	-1	29	1
CC(/C=C/C=C/c1ccccc1)=N/NC(=O)c1ccc2c(c1)OCCO2	?	4	3	1.2*	-1	1
Cc1ccc(OCC(=O)Nc2cccc(O)c2)cc1C	18	11*	1	0	49*	2
COC(=O)c1ccccc1NC(=O)Nc1cc(C(C)(C)C)on1	0	5	0	0	?	3
O=C(CN1C(=O)NC2(CCCCCC2)C1=O)c1ccc(F)cc1	6	2	2	0	4	0
COc1ccc(/C=N/OC(=O)Nc2ccccc2OC)cc1	.	12*	1	0	5	-1
Cc1cc(C)n(-c2ccc(C(=O)OCC(=O)Nc3cc(Cl)ccc3[N+](=O)[O-])cc2)n1	-8	2	5	1.2*	-2	0
